Screening results deposited in PubChem by The Scripps Research Institute Molecular Screening Center.
Shown are actives, neighbours in structure and some others; about 3.4% of the full set was active somewhere.
GPR151 activ = activates the human receptor GPR151; PathHunter beta-arrestin GPR151 cells, luminescence; activation, % at 11.2 µM; 650,000 tested, 1% active; in the data active = activation above about 4.9%;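 note: 0% = median of compound wells and 100% = cells with positive control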
MITF inh = inhibitors of human MITF; O75030; AlphaScreen MITF homodimerization, bead proximity signal; inhibition, % at 2.6 µM; 650,000 tested, 0.91% active; AID 1259374; in the data active = inhibition above about 50%;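 note: 0% = vehicle wells with protein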
TEAD-YAP inh = TEAD-YAP interaction inhibition; inhibition, % at 9.12 µM; AID 1259422; 640,000 tested, 1.4% active; HEK-TIYL cells, TEAD-Gal4/YAP UAS-luciferase luminescence; in the data active = inhibition above about 32%;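 note: 0% = median of test compound wells and 100% = reference inhibitor wells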
FBW7 activator = human FBW7 E3 ligase activation, primary screen | Q969H0 | AlphaScreen FBW7–phospho-cyclin E peptide binding, activator screen | normalized activity (activation), % at 26.1 µM | 650,000 tested, 0.13% active; in the data active = normalized activity above about 1.9%;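 note: purified mutant Fbw7 with reduced substrate affinity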
Target sequence (Q969H0 whole entry, looked up): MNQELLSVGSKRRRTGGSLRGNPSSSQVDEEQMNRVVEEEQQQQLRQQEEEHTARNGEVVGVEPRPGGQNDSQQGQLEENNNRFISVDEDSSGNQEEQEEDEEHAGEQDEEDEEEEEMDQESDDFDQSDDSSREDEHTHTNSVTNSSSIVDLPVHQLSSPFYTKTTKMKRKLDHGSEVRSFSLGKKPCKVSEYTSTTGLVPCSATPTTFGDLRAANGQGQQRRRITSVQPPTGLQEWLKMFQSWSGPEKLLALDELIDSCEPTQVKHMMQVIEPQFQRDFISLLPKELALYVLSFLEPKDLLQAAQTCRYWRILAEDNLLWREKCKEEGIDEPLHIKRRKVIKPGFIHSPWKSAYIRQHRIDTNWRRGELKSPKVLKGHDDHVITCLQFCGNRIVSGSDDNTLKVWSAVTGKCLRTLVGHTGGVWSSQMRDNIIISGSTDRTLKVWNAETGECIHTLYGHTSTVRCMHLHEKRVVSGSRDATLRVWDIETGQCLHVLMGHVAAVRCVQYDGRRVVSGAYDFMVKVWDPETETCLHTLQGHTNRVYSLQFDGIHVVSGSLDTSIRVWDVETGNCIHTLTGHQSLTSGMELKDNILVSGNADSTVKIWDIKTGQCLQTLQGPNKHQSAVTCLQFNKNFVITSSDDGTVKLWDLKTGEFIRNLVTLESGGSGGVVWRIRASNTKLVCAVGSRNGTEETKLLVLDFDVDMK
The depositor's hits bear a star.

SMILES	GPR151 activ	MITF inh	TEAD-YAP inh	FBW7 activator
COc1cc(Br)c(C2C(C#N)=C(C)NC3=C2C(=O)CC(c2ccc(Cl)cc2)C3)cc1OC (stereo not given)	1	12	11	0
c1nc2nc(N3CCOCC3)nc(NCCN3CCOCC3)c2[nH]1	1	8	6	0
COc1ccc(N2C(N)=C(C#N)C(c3ccsc3)C3=C2CCCC3=O)c(OC)c1 (stereo not given)	-1	9	16	1
FC(F)(F)c1cccc(-n2cc(-c3ccccc3)c3c(NCc4ccccc4)ncnc32)c1	-1	6	-11	0
CCn1c(CN2CCN(c3ccccc3)CC2)nc2c1c(=O)n(C)c(=O)n2C	2	0	46*	0
NCc1ccc(C(=O)NC(c2ccc(Cl)cc2)c2nc3ccc(-c4cn[nH]c4)cc3c(=O)[nH]2)cc1 (stereo not given)	-2	21	3	0
CCN(CC)c1nc(Nc2ccccc2)nc(Nc2ccc(N3CCOCC3)cc2)n1	0	0	-4	0
c1ccc(CNc2ncnc3sccc23)nc1	-1	9	-5	0
c1ccc2[nH]c(CNc3nc(N4CCN(Cc5ccc6c(c5)OCO6)CC4)nc4c3ncn4-c3ccsc3)nc2c1	0	-3	85*	0
COc1ccc(/C=C(/C#N)c2cccc(F)c2)c(OC)c1	-1	-3	43*	0
CC(=O)NC(c1cccs1)c1cc([N+](=O)[O-])c2cccnc2c1O (stereo not given)	0	79*	-14	0
O=C(Nc1cccc(-c2nc3ccccc3[nH]2)c1)c1cccc2nccnc12	2	1	34*	0
COC(=O)/C=C\C(=O)Nc1ccc(Br)c(C)c1	1	-3	47*	0
C=CCc1cccc(/C=N/NC(=O)CNc2ccc(OC)cc2)c1O	1	15	13	1
COc1ccc(CCNc2cc(N3CCCCC3)ccc2[N+](=O)[O-])cc1OC	0	8	39*	0
NC(=O)C(=O)N/N=C/c1cccc(O)c1O	1	56*	-7	-1
COc1cc2nc(Nc3cnccn3)nc(Nc3cc(OC)c(OC)c(OC)c3)c2cc1OC	1	15	33*	0
Cc1ccc(OCC(=O)Nc2ccc(N3CCOCC3)c(Cl)c2)cc1C	-1	5	6	0
CCc1ccc(/C=N/NC(=O)c2ccccn2)cc1	-5	4	30	0
O=C(Nc1nnc(C23CC4CC(CC(C4)C2)C3)s1)c1ccccc1	0	13	42*	0
O=C(/C=C/c1cccs1)NCC1CCN(C(=O)/C=C/c2cccs2)CC1	1	17	-6	0
O=C(CCCOc1ccc(Cl)cc1Cl)N(C(=O)CCCOc1ccc(Cl)cc1Cl)n1cnnc1	1	5	4	0
Cc1nc2cc(-c3cccc(F)c3)nn2c(N2CCN(CCN3CCOCC3)CC2)c1C	-1	0	0	0
O=C1NC(=S)NC(=O)C1=CN1CCCc2ccccc21	0	31	14	2.5*
O=C1OC(c2cccc(F)c2)=N/C1=C\c1ccccc1	-7	-3	36*	0
SMILES	GPR151 activ	MITF inh	TEAD-YAP inh	FBW7 activator
COC(=O)C1=CN(Cc2ccc(Cl)cc2)C=C(C(=O)OC)C1c1ccc(OC)c(OCc2ccccc2)c1	-2	-13	55*	0
Cc1c(O)ccc(C(=O)CN2CCN(c3ccccc3)CC2)c1O	0	8	-1	0
CCOC(=O)c1[nH]c(C)c(C(=O)Nc2ccc(C)cc2C)c1C	0	10	51*	0
Nc1cccc(-c2nc(NCCCN3CCCC3=O)c3ncn(CCN4CCCC4=O)c3n2)c1	2	1	0	0
CC(=O)C1C(c2ccc(F)cc2)C2C(C)=NN=C2CC1(C)O (stereo not given)	1	12	9	0
COc1ccc(N=C2SC(C(=O)Nc3ccc(OC)cc3)CC(=O)N2Cc2ccc3c(c2)OCO3)cc1 (stereo not given)	1	-5	7	0
Nc1ccc2nc(-c3cccc(O)c3)[nH]c2c1	-3	-3	42*	0
CC(=O)Nc1ccc(Nc2nc(-c3c(C)nn(C)c3C)nc3c2ncn3-c2ccsc2)cc1	1	12	44*	0
CCC(=O)Nc1scc(-c2ccc(Br)cc2)c1C(=O)OC	0	-4	2	0
c1ccc(CN2CCC(Nc3nc(N4CCN(c5ccccn5)CC4)nc4nc[nH]c34)CC2)cc1	0	-5	6	0
